Where “and” joins values, the source holds several entries; their conditions need not be identical. Equal entries are not always repeated.

The test system of this test is SUDIPGIV (diffuse intrinsic pontine glioma line)
The test is described as follows: growth inhibition (% activity, log2 RLU normalised to DMSO / staurosporine); higher = more growth inhibition. Conditions: 33 µM. In a few lines:
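In triplicate, pHGG cell lines and H9-derived neural stem cells were treated for 7 days at 37 °C, 5% CO2 with approved drugs at a single final concentration of about 33 μM, added by pin tool. CellTiter-Glo luminescence, after log2 transformation, was normalised on each plate to % activity between solvent and positive control wells. Growth inhibition is reported as the median across replicates.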
For `Cc1ccc(NC(=O)c2ccc(CN3CCN(C)CC3)cc2)cc1Nc1nc(-c2cccnc2)cs1`, the growth inhibition worked out at 7.78%.
Regarding `CO[C@H]1C(=O)[C@]2(C)[C@@H](OC)C[C@H]3OC[C@@]3(OC(C)=O)[C@H]2[C@H](OC(=O)c2ccccc2)[C@]2(O)C[C@H](OC(=O)[C@H](O)[C@@H](NC(=O)OC(C)(C)C)c3ccccc3)C(C)=C1C2(C)C`, the growth inhibition worked out at 22.5%.
For the compound `C#C[C@]1(O)CC[C@H]2[C@@H]3CCc4cc(O)ccc4[C@H]3CC[C@@]21C`, the growth inhibition is -1.64%.
Regarding `CN(C)c1ccc(C(=C2C=CC(=[N+](C)C)C=C2)c2ccc(N(C)C)cc2)cc1`, the growth inhibition is 43.1%.
Take `CN1CCN(c2c(F)cc3c(=O)c(C(=O)O)cn(CCF)c3c2F)CC1`: the growth inhibition is 2.18%.
Turning to `CC(C)(C#N)c1cc(Cn2cncn2)cc(C(C)(C)C#N)c1`, the growth inhibition was -0.235%.
In the case of `CNC(=O)c1ccccc1Sc1ccc2c(/C=C/c3ccccn3)n[nH]c2c1` it was 4.73%; in that of `Cc1ccccc1C(=O)Nc1ccc(C(=O)N2CCCC(O)c3cc(Cl)ccc32)c(C)c1` (centres undefined), 2.35%.
Take `O=C(O)c1cc(=O)c2ccccc2o1`: the growth inhibition was determined as 0.468%.
As to `CC[C@H](C)C(=O)O[C@H]1C[C@H](O)C=C2C=C[C@H](C)[C@H](CC[C@@H](O)C[C@@H](O)CC(=O)O)[C@H]21`, the growth inhibition was 1.99%.
Take `Cc1ccccc1C(OCCN(C)C)c1ccccc1` (centres undefined): the growth inhibition was found to be 0.0322%.
In the case of `CC(C)(Oc1ccc(Cl)cc1)C(=O)O`, the growth inhibition came to 0.614%.
Consider `C#C[C@]1(OC(C)=O)CC[C@H]2[C@@H]3CCC4=C[C@@H](OC(C)=O)CC[C@@H]4[C@H]3CC[C@@]21C`, for which the growth inhibition is -1.23%.
In the case of `CN1[C@@H]2CC[C@H]1CC(OC(=O)c1c[nH]c3ccccc13)C2` (some centres undefined) it was 9.21%.
Regarding `Cc1ccccc1N1C(=O)c2cc(S(N)(=O)=O)c(Cl)cc2NC1C` (centres undefined), the growth inhibition was -1.65%.
As to `Cc1cc(NS(=O)(=O)c2ccc(N)cc2)no1`, the growth inhibition was -3.28%.
For `COC(=O)C1=C(C)NC(C)=C(C(=O)OC2CCCN(Cc3ccccc3)C2)C1c1cccc([N+](=O)[O-])c1` (centres undefined), the growth inhibition worked out at 3.22%.
In the case of `CC(C)/N=c1\cc2n(-c3ccc(Cl)cc3)c3ccccc3nc-2cc1Nc1ccc(Cl)cc1`, the growth inhibition stood at 21.9%.
On to `O=C(OCC(O)CO)c1ccccc1Nc1ccnc2cc(Cl)ccc12` (centres undefined), for which the growth inhibition is -4.61%.
The same measure for `O=C(O)CSCC(=O)NC1CCSC1=O` (centres undefined): 0.118%; for `C=C1CC[C@H](O)C/C1=C/C=C1\CCC[C@]2(C)[C@@H]([C@H](C)/C=C/[C@H](C)C(C)C)CC[C@@H]12`: 3.53%; for `COC(=O)Nc1nc2cc([S+]([O-])c3ccccc3)ccc2[nH]1` (centres undefined): 6.67%.
The same measure for `CN(C)[C@@H](CCOc1cccc2ccccc12)c1ccccc1`: 3.4%; for `O=c1c(-c2ccc(O)cc2)coc2cc(O)cc(O)c12`: -1.2%; for `O=C1CCc2cc(OCCCCc3nnnn3C3CCCCC3)ccc2N1`: 3.38%.
In the case of `C[C@@](Cc1ccc(O)c(O)c1)(NN)C(=O)O`, the growth inhibition turned out to be 0.65%.
With `CCc1ccc(CCOc2ccc(CC3SC(=O)NC3=O)cc2)nc1` (centres undefined), the growth inhibition is -1.64% and 1.36%.
In the case of `CC(C[N+](C)(C)C)OC(N)=O` (centres undefined) it was -1.69%; in that of `CN(C)CCOc1ccc(/C(=C(/CCCl)c2ccccc2)c2ccccc2)cc1`, 2.82%; in that of `CCNC(=O)CCC/C=C\C[C@@H]1[C@@H](/C=C/[C@@H](O)CCc2ccccc2)[C@H](O)C[C@@H]1O`, 0.456%.
In the case of `CO[C@H]1O[C@@H]2O[C@@]3(C)CC[C@H]4[C@H](C)CC[C@@H]([C@H]1C)[C@@]24OO3` it was 13.7%; in that of `N=C(N)NS(=O)(=O)c1ccc(N)cc1`, 1.45%.
In the case of `CNC[C@H](O)c1cccc(O)c1`, the growth inhibition was 0.826%.
Turning to `CC(C)(C)NCC(O)c1ccc(O)c(CO)c1` (centres undefined), the growth inhibition came out at 1.26%.
For `C=C1[C@H](CO)[C@@H](O)C[C@@H]1n1cnc2c(=O)[nH]c(N)nc21`, the growth inhibition is -0.629%.
Regarding `CC(C)(C(=O)O)c1ccc(C(O)CCCN2CCC(C(O)(c3ccccc3)c3ccccc3)CC2)cc1` (centres undefined), the growth inhibition came out at 0.0574%.
In the case of `NCCS`, the growth inhibition is -2.89%.
Regarding `CCCc1nn(C)c2c(=O)[nH]c(-c3cc(S(=O)(=O)N4CCN(C)CC4)ccc3OCC)nc12`, the growth inhibition was -2.48%.
`COC1C(O)CC(=O)OC(C)CC=CC=CC(OC2CCC(N(C)C)C(C)O2)C(C)CC(CC=O)C1OC1OC(C)C(OC2CC(C)(O)C(O)C(C)O2)C(N(C)C)C1O` (centres undefined): the growth inhibition was -0.377%.

(Values after the supplement of paper PMC8253809.)
